Here are results for one sequence from publication PMC7862700, “An all-to-all approach to the identification of sequence-specific readers for epigenetic DNA modifications on cytosine”.

Common to all, as to experiment: DAPPL (digital affinity profiling via proximity ligation, sequencing); 10 mM Tris-HCl pH 7.5, 50 mM NaCl, 1 mM DTT, 4% glycerol, room temperature, 30 min; GST-TFs on glutathione beads, 16-mer random dsDNA library, 0.1% formaldehyde crosslink after washing; high values mean tight binding
In one assay the target is T1, FLI1 (Homo sapiens, UniProt Q01543 1-452).
T1 sequence: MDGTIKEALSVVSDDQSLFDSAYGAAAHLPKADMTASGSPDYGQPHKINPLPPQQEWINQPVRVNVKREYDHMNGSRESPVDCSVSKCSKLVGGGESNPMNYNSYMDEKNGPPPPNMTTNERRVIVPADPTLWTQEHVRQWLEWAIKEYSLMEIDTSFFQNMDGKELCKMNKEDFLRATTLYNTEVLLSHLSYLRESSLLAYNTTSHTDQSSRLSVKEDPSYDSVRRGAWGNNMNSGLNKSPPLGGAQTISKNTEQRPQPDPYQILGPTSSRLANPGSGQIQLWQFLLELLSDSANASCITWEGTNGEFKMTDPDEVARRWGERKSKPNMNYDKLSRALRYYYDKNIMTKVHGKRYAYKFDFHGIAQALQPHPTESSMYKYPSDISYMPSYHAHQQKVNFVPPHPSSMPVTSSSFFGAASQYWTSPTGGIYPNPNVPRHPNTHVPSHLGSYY
The following applies: protein: recombinant; tags: N-terminal GST; dsDNA, one strand shown. The method in brief: (§1)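 Binding signal is given per hexamer as its read frequency for a factor divided by its frequency in the tag-only sample. GST-fused human transcription factors were expressed in yeast, captured on glutathione beads, barcoded with DNA and pooled with that sample, then incubated with 200 nmole of a 16-mer random double-stranded DNA library in Tris/NaCl/DTT/glycerol buffer for 30 min at room temperature. The pools were then washed, crosslinked, proximity-ligated, amplified by PCR and sequenced on an Illumina NextSeq500.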

A further assay concerns the target T2, ELK1 (Homo sapiens, UniProt P19419 1-428).
T2 sequence: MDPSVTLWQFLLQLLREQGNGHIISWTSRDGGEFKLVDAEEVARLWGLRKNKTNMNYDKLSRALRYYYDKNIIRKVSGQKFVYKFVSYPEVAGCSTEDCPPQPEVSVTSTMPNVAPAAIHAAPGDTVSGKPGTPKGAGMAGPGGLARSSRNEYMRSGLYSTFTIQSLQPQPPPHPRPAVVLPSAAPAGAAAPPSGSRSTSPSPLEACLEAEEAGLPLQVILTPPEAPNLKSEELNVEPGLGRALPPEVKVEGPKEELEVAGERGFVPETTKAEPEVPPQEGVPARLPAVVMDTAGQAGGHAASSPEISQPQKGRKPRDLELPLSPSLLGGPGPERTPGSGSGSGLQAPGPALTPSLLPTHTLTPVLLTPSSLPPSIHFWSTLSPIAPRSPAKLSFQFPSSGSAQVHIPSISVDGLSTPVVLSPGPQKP
The following applies: protein: recombinant; tags: N-terminal GST; dsDNA, one strand shown. The method in brief: as §1

In a further assay the target is T3, GABPA (Homo sapiens, UniProt Q06546 1-454).
T3 sequence: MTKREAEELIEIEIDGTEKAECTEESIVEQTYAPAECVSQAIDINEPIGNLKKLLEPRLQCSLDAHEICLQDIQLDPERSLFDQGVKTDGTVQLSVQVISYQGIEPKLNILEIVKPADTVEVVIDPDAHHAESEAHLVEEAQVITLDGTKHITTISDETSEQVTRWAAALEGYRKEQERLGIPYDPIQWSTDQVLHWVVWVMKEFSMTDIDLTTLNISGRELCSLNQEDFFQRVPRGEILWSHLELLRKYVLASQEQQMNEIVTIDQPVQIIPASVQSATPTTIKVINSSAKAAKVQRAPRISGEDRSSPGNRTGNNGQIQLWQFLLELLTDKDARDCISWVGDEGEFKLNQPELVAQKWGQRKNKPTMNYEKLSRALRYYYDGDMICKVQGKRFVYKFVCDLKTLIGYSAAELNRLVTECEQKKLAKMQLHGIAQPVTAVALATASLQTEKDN
The following applies: protein: recombinant; tags: N-terminal GST; dsDNA, one strand shown. Summed up: as §1

The next assay concerns the target T4, ERG (Homo sapiens, UniProt P11308 1-479).
T4 sequence: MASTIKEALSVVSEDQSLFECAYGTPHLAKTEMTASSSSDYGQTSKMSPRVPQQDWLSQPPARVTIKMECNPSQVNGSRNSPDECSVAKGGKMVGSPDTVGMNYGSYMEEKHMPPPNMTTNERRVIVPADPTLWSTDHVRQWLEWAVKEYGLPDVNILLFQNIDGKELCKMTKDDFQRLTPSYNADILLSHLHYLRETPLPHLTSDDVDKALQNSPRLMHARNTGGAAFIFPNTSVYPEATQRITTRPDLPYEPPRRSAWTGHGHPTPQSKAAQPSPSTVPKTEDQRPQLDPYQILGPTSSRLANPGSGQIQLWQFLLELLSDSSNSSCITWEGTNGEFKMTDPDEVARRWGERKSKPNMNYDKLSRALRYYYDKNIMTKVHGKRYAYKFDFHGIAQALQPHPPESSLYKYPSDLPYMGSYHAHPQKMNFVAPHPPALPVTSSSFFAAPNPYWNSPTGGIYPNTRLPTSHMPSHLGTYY
The following applies: protein: recombinant; tags: N-terminal GST; dsDNA, one strand shown. Summed up: as §1

The target in the next assay is ELF1 (Homo sapiens, UniProt P32519 1-619). The following applies: protein: recombinant; tags: N-terminal GST; dsDNA, one strand shown. Summed up: as §1
The next assay concerns the target T5, EHF (Homo sapiens, UniProt Q9NZC4 1-300).
T5 sequence: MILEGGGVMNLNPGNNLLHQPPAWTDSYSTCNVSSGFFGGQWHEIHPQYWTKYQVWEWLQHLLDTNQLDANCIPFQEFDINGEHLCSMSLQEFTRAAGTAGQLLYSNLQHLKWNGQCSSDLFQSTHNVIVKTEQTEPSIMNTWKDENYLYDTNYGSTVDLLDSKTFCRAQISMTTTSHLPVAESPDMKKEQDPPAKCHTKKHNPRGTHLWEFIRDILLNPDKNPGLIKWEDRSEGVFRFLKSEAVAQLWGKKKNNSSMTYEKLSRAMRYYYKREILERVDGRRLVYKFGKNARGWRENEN
The following applies: protein: recombinant; tags: N-terminal GST; dsDNA, one strand shown. Summed up: as §1

A further assay addresses SPI1 (Homo sapiens, UniProt P17947 1-270). The following applies: protein: recombinant; tags: N-terminal GST; dsDNA, one strand shown. Summed up:
as §1

For another assay, the target named is SPIB (Homo sapiens, UniProt Q01892 1-262). The following applies: protein: recombinant; tags: N-terminal GST; dsDNA, one strand shown. The method in brief:
as §1

The target in a further assay is T6, ELK3 (Homo sapiens, UniProt P41970 1-407).
T6 sequence: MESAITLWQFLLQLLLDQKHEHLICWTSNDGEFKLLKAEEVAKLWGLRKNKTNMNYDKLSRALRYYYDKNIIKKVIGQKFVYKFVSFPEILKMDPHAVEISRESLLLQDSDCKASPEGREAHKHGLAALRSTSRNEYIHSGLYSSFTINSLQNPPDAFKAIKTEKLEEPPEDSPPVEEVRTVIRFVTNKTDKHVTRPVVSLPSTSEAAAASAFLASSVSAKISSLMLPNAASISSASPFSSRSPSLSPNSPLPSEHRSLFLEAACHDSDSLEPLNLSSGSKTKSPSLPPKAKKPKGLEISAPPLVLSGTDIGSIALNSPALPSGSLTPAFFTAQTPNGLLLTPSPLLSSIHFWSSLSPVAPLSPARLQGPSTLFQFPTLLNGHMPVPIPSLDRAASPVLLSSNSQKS
The following applies: protein: recombinant; tags: N-terminal GST; dsDNA, one strand shown. Summed up:
as §1

Another assay concerns the target T7, FEV (Homo sapiens, UniProt Q99581 1-238).
T7 sequence: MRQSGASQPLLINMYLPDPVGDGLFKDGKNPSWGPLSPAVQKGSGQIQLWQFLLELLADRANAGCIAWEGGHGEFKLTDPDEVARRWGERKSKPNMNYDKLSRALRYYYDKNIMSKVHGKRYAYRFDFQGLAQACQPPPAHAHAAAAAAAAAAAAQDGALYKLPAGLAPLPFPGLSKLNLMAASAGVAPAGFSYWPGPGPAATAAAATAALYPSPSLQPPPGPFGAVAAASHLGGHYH
The following applies: protein: recombinant; tags: N-terminal GST; dsDNA, one strand shown. The method in brief: as §1

In another assay the target is ETV5 (Homo sapiens, UniProt P41161 1-510). The following applies: protein: recombinant; tags: N-terminal GST; dsDNA, one strand shown. The method in brief:
as §1

In the next assay the target is HSF1 (Homo sapiens, UniProt Q00613 1-529). The following applies: protein: recombinant; tags: N-terminal GST; chain copies: 3; dsDNA, one strand shown. Summed up: as §1
For another assay, the target named is T8, SPIC (Homo sapiens, UniProt Q8N5J4 1-248).
T8 sequence: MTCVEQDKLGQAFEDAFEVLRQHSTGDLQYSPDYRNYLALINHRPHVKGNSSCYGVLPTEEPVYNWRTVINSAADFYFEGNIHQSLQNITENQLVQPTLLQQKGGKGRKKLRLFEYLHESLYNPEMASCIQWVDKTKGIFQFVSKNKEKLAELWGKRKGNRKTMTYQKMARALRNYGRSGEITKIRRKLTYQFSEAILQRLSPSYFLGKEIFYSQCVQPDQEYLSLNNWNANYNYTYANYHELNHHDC
The following applies: protein: recombinant; tags: N-terminal GST; dsDNA, one strand shown. The method in brief: as §1

The next assay addresses ELF4 (Homo sapiens, UniProt Q99607 1-663). The following applies: protein: recombinant; tags: N-terminal GST; dsDNA, one strand shown. The method in brief:
as §1

The target of another assay is T9, ELK4 (Homo sapiens, UniProt P28324-2 1-405).
T9 sequence: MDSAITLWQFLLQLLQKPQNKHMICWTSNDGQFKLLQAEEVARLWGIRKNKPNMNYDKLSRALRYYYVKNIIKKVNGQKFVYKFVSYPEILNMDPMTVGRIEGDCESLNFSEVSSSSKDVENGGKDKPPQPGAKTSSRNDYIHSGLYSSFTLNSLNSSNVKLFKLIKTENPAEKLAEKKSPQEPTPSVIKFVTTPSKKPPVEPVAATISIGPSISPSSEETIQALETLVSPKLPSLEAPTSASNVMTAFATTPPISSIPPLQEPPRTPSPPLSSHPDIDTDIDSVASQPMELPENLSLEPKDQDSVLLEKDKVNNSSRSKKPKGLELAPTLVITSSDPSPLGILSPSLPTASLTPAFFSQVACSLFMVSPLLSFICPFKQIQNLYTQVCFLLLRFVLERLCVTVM
The following applies: protein: recombinant; tags: N-terminal GST; dsDNA, one strand shown. The method in brief:
as §1

The target of the next assay is T10, ETV2 (Homo sapiens, UniProt O00321 1-342).
T10 sequence: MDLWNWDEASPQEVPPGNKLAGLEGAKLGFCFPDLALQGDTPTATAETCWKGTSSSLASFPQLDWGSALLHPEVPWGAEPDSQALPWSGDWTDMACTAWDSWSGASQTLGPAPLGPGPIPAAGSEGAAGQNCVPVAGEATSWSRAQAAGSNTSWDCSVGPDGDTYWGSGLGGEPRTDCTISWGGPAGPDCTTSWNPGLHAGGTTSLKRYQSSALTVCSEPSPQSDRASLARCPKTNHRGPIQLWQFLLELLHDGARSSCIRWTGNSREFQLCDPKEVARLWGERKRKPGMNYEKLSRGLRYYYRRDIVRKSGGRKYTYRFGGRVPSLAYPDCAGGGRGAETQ
The following applies: protein: recombinant; tags: N-terminal GST; dsDNA, one strand shown. Summed up:
as §1

Another assay deals with T11, ELF3 (Homo sapiens, UniProt P78545 1-371).
T11 sequence: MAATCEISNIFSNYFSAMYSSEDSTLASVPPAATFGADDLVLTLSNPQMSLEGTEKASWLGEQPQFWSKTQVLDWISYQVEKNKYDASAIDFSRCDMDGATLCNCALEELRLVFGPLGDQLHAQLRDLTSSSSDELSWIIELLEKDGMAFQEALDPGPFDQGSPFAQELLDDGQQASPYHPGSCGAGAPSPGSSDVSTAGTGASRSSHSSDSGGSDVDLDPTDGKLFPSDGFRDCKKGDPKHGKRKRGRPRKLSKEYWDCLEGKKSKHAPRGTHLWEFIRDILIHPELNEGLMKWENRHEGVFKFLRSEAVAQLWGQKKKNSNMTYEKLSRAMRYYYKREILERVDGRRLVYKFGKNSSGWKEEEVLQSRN
The following applies: protein: recombinant; tags: N-terminal GST; dsDNA, one strand shown. The method in brief:
as §1

The next assay concerns the target CRX (Homo sapiens, UniProt O43186 1-299). The following applies: protein: recombinant; tags: N-terminal GST; dsDNA, one strand shown. The method in brief:
as §1

The next assay has as its target ETV1 (Homo sapiens, UniProt P50549 1-477). The following applies: protein: recombinant; tags: N-terminal GST; dsDNA, one strand shown. Summed up:
as §1

Chain of ETV1 (P50549 whole entry): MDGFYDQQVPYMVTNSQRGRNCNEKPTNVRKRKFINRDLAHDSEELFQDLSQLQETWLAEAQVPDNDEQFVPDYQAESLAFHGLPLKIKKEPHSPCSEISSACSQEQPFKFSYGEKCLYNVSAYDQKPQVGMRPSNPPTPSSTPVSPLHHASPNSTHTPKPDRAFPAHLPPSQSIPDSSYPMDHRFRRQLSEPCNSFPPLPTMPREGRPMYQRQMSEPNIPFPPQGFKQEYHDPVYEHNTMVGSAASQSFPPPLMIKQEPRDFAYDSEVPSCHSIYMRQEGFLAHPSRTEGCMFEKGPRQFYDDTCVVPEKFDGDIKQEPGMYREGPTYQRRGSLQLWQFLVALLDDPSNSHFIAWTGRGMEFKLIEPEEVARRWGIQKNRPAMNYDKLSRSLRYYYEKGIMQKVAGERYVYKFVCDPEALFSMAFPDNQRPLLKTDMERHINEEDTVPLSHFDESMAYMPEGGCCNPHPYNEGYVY
Chain of ELF4 (Q99607 whole entry): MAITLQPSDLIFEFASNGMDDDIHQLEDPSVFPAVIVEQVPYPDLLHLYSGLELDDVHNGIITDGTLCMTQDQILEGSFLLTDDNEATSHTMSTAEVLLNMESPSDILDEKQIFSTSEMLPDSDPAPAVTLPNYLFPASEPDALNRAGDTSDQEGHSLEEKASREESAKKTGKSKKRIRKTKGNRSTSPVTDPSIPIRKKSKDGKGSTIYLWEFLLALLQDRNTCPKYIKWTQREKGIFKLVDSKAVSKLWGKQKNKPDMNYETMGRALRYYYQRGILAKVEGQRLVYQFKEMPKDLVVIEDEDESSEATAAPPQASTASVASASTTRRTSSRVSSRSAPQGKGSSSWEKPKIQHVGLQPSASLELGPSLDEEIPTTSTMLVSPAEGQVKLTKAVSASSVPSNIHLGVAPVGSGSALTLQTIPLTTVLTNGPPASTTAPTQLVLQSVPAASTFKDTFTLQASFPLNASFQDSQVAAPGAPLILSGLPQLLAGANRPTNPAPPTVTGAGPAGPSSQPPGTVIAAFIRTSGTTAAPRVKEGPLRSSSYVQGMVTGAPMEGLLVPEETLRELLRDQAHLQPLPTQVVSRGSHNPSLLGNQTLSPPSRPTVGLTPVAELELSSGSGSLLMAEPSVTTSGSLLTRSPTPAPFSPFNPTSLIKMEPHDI
Chain of CRX (O43186 whole entry): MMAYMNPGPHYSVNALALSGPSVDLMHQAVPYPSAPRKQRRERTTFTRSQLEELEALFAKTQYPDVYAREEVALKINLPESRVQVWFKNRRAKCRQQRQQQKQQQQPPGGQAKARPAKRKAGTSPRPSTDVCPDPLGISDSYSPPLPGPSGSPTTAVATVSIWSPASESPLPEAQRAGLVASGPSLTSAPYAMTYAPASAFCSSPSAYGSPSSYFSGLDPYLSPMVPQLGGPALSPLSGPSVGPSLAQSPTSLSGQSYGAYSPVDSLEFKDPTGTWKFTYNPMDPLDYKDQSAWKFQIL
Chain of ETV5 (P41161 whole entry): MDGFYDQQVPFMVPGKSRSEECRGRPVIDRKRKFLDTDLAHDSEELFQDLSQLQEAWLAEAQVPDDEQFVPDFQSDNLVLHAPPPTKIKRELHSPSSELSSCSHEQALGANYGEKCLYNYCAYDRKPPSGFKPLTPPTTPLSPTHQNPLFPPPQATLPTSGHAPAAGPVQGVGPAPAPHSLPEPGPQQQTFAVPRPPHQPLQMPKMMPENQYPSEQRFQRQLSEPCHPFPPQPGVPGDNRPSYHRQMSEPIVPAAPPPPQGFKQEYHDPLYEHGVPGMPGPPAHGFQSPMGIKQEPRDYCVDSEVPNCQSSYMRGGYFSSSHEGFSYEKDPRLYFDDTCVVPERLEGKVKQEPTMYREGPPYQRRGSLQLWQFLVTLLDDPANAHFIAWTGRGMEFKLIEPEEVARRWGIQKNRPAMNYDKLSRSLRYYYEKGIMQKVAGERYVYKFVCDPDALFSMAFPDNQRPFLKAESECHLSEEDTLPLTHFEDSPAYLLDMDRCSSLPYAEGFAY
Chain of SPIB (Q01892 whole entry): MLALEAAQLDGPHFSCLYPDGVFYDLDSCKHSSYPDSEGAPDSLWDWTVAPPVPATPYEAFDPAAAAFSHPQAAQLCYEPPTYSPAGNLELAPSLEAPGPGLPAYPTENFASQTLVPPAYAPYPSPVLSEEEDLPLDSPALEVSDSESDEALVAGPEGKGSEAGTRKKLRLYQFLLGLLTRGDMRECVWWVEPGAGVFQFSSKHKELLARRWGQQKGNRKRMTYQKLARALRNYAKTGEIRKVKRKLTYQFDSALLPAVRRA
Chain of HSF1 (Q00613 whole entry): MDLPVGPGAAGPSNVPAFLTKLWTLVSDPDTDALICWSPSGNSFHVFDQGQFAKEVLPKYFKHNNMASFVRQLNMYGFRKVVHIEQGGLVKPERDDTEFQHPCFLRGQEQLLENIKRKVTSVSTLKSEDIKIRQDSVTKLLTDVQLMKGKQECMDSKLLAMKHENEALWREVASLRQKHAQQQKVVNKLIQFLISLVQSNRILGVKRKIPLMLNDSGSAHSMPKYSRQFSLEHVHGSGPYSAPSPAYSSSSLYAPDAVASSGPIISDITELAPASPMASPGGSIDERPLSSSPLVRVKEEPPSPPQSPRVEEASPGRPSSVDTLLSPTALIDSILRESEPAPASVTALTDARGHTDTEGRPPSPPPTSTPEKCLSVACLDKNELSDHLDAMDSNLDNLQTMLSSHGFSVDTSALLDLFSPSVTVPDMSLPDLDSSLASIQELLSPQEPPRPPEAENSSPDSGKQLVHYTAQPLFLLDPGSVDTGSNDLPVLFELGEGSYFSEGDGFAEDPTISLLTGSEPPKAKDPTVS
Chain of ELF1 (P32519 whole entry): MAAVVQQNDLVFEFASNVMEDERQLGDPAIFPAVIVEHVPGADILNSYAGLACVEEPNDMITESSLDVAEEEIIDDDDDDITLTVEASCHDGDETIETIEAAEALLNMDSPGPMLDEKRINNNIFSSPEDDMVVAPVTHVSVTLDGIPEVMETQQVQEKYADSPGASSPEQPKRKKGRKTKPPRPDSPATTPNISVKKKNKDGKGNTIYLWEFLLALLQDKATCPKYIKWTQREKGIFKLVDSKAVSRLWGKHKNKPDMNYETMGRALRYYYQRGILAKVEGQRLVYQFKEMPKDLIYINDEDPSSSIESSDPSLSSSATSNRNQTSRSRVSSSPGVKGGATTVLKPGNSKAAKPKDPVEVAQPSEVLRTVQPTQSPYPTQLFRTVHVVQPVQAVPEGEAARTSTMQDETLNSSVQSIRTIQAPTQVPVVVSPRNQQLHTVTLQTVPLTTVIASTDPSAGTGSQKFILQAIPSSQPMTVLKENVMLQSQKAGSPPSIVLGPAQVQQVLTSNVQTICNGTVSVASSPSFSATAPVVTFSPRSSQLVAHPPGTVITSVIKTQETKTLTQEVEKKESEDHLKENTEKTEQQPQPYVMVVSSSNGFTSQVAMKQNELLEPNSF

Turning to CTAAGC, the binding signal with FLI1 was 1.09 fold enrichment (6-mer frequency, TF over GST control); with ELK1, 1.06 fold enrichment (6-mer frequency, TF over GST control); with GABPA it was 1.08 fold enrichment (6-mer frequency, TF over GST control); in the assay with ERG, 1.11 fold enrichment (6-mer frequency, TF over GST control); with ELF1, 1.15 fold enrichment (6-mer frequency, TF over GST control); with EHF, 1.14 fold enrichment (6-mer frequency, TF over GST control). Further, the binding signal with SPI1 was 1.03 fold enrichment (6-mer frequency, TF over GST control); with SPIB, 1.16 fold enrichment (6-mer frequency, TF over GST control); in the assay with ELK3, 1.03 fold enrichment (6-mer frequency, TF over GST control); in the assay with FEV, 1.05 fold enrichment (6-mer frequency, TF over GST control); in the assay with ETV5, 1.05 fold enrichment (6-mer frequency, TF over GST control); in the assay with HSF1, 1.56 fold enrichment (6-mer frequency, TF over GST control). Also, the binding signal with SPIC was 1.08 fold enrichment (6-mer frequency, TF over GST control); in the assay with ELF4 it was 1.09 fold enrichment (6-mer frequency, TF over GST control); with ELK4, 1.16 fold enrichment (6-mer frequency, TF over GST control); in the assay with ETV2 it was 1.17 fold enrichment (6-mer frequency, TF over GST control); with ELF3, 1.12 fold enrichment (6-mer frequency, TF over GST control); with CRX it was 2.45 fold enrichment (6-mer frequency, TF over GST control). The binding signal with ETV1 was 1.06 fold enrichment (6-mer frequency, TF over GST control).
